As a reminder, the inhibition is the change of the read-out against control, counted positive when it falls.

Here are results for 92 molecules from PubChem BioAssay AID449762 (Southern Research Specialized Biocontainment Screening …, 2010).

Structures are written as SMILES. Where “and” joins values, the source holds several entries; their conditions need not be identical. Identical values can stand only once. In all, about 330,000 compounds went through this assay and about 1,900 (0.58%) were called active. Not shown: some 4% with an inconclusive outcome. Not all results are given here. Entries with a potency or affinity are not part of this list. A number with no mark means an inactive call. Rule as the data show it: inconclusive = inhibition above about 70% without an active follow-up result; inactive = below that.

A short description of the assay: M. tuberculosis growth inhibition, HTS (AID 449762).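 Also: bacterial growth assessed after seven days of incubation.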 The note with it: M. tuberculosis H37Rv growth inhibition, 7H9 media; at 25 µM; active compounds read high.
For `CNC(=O)CSCc1cnn(-c2ccccc2)c1-n1cccc1`, the inhibition was -0.17%.

`Nc1ccc(S(=O)(=O)N2CCCC2C(=O)O)cc1` (configuration not stated): the inhibition was -7.07%.

With `Nc1nonc1C(=O)NCCNCc1cc(Br)ccc1OCc1ccccc1F`, the inhibition was 14.5%.

In the case of `Nc1nonc1C(=O)NCCNCc1ccccc1OCc1ccccc1F`, the inhibition is 2.36%.

For the molecule `COc1ccc(N(CC(=O)NC2CC3CCC2C3)S(=O)(=O)c2ccc(C)c([N+](=O)[O-])c2)cc1` (configuration not stated), the inhibition was 2.1%.

On to `COc1cc(NC(=O)COc2ccc(-n3ccnc3)cc2)cc(OC)c1`, for which the inhibition is 38.6%.

For the molecule `O=C(COc1ccc(-n2ccnc2)cc1)Nc1cccc(Cl)c1`, the inhibition is -3.44%.

Regarding `Cc1ccc(C(=O)N2CCN(c3ccc([N+](=O)[O-])c(NCc4cccnc4)c3)CC2)cc1`, the inhibition was 0.99%.

With `CC(C)(C)C(=O)/C=c1\[nH]c(=O)/c(=C\c2ccccc2F)s1`, the inhibition was 48.4%.

As for `COc1cc(/C=c2\s/c(=C\C(=O)C(C)(C)C)[nH]c2=O)cc(OC)c1OC`, the inhibition is 69%.

On to `O=C(Nc1c(C(=O)NCc2ccco2)cnn1-c1ccccc1)c1ccc(F)cc1`, for which the inhibition was 3.13%.

For the molecule `COc1ccc(C(=O)Nc2nnc(S(=O)(=O)Cc3ccccc3)s2)cc1`, the inhibition is 8.58%.

Consider `O=C(N/N=C/c1ccccc1)C(=O)N/N=C/c1ccccc1`, for which the inhibition is 2.46%.

With `O=C(CC1CCCC1)N1CCN(S(=O)(=O)c2ccc(F)cc2)CC1`, the inhibition was -4.71%.

`COC(=O)c1ccccc1NC(=O)COC(=O)CSc1nnc(N)s1`: the inhibition was 0.97%.

Take `CC(C)(C)OC(=O)NCCCCCNC(=O)c1[nH]cnc1C(=O)Nc1ccon1`: the inhibition was -5.82%.

For the molecule `COc1ccc(NC(=O)NCc2cccnc2)cc1OC`, the inhibition is -5.2%.

`COC(=O)Cn1nc(-c2ccccc2)c2ccccc21`: the inhibition was 31.4%.

As to `COC(=O)Cn1nc(-c2ccccc2)c2ccccc2c1=O`, the inhibition was 65.5%.

Regarding `Cc1ccccc1C(=O)N1CCC(C(=O)N(CC(C)C)c2c(N)n(CC(C)C)c(=O)[nH]c2=O)CC1`, the inhibition is -6.17%.

In the case of `COC(=O)[C@H](CCSC)NC(=O)NCc1cccs1`, the inhibition is -7.69%.

`Cc1cc(C)nc(N2CCC(C(=O)Nc3cccc(C(F)(F)F)c3)CC2)n1`: the inhibition was -14.2%.

Take `Cc1cccc(NC(=O)C2CCN(c3nccc(C)n3)CC2)c1`: the inhibition was 3.71%.

For `CCOC(=O)c1cn(CC)c2cc(Cl)c([N+](=O)[O-])cc2c1=O`, the inhibition was 9.8%.

On to `CCCN1CCN(C2CCCCC2NS(=O)(=O)c2ccccc2)CC1` (configuration not stated), for which the inhibition was -5.87%.

Consider `OC(COC(c1ccc(F)cc1)c1ccc(F)cc1)CN1CCc2ccccc2C1` (configuration not stated), for which the inhibition was 28.2%.

Take `OC(COC(c1ccccc1)c1ccccc1)CN1CCc2ccccc2C1` (configuration not stated): the inhibition was 4.67%.

Consider `CCOc1ccc(Oc2nc(NCC(C)C)nc(N(C)C)n2)nn1`, for which the inhibition was -2.04%.

Take `COC(=O)Cn1c(=O)oc2ccc(C)cc21`: the inhibition was -1.52%.

For the molecule `COc1cc(NC(=O)CCc2c(C)nc3nc(C)nn3c2C)cc(OC)c1`, the inhibition is 2.33%.

Regarding `COC(=O)c1ncccc1SC`, the inhibition was -6.32%.

With `COC(=O)c1sccc1NC(=O)CSc1cccc(Cl)c1Cl`, the inhibition is 11%.

Turning to `COc1ccc(-c2noc(C3CCCN(S(=O)(=O)c4ccc(C)c(Cl)c4)C3)n2)cc1OC` (configuration not stated), the inhibition was -3.19%.

In the case of `CCCC(C)NC(=O)COc1ccc(S(=O)(=O)c2ccc(OCC(=O)NC(C)CCC)cc2)cc1` (configuration not stated), the inhibition was -8.03%.

Consider `O=C(Nc1cccnc1)C1CCN(S(=O)(=O)c2ccc(Cl)cc2)CC1`, for which the inhibition is 0.94%.

Regarding `CSCCC(NC(=O)CCC(=O)OC1CC[C@H]2[C@@H]3CC[C@H]4CC(=O)CC[C@]4(C)[C@H]3CC[C@]12C)C(=O)O` (some centres not stated), the inhibition is 2.77%.

Regarding `CCOC(=O)c1c(NC(=O)CSc2nnc(C)s2)sc2c1CCC(CC)C2` (configuration not stated), the inhibition is -2.5%.

`COC(=O)C1=C(N)OC2=C(C(=O)CC(C)(C)C2)C1c1ccccc1OCC#N` (configuration not stated): the inhibition is 4.16%.

Regarding `Cc1ccc(NC(=O)C2CCCN(c3ncccn3)C2)c(C)c1` (configuration not stated), the inhibition is 7.16%.

Take `CCCc1ccc2oc(C(=O)N(C)Cc3cnccn3)c(C)c2c1`: the inhibition is -5.84%.

Consider `CCCc1ccc2oc(C(=O)N(C)Cc3ccn[nH]3)c(C)c2c1`, for which the inhibition is 4.45%.

As for `Cc1cc(C)c(NC(=O)CSc2nnc(CN3CCOCC3)n2C)c(C)c1`, the inhibition was -5.19%.

For the molecule `Cc1cccc(NC(=O)CSc2nnc(Cc3ccccc3)o2)c1`, the inhibition was 9.03%.

On to `Cc1ccc(NC(=O)CSc2nnc(Cc3ccccc3)o2)cc1`, for which the inhibition was -3.22%.

As for `O=C(COC(=O)CCC(=O)c1ccc(F)cc1)NC1CCCCC1`, the inhibition was -5.44%.

`CC1(C)NC(C(=O)O)Cc2c1[nH]c1ccccc21` (configuration not stated): the inhibition was -1.33%.

For `CC12CCC(=O)N1C(C(=O)O)Cc1c2[nH]c2ccccc12` (configuration not stated), the inhibition is 6.77%.

As to `CC1Cc2ccccc2N1CC(=O)Nc1cccc(S(N)(=O)=O)c1` (configuration not stated), the inhibition is 3.61%.

On to `CCOc1ccc(CCNC(=O)c2nn(C)c3c2CS(=O)(=O)c2ccccc2-3)cc1OCC`, for which the inhibition was 3.57%.

Turning to `O=C(NC1=NCCS1)C1CCN(S(=O)(=O)c2cc([N+](=O)[O-])ccc2Cl)CC1`, the inhibition was -7.02%.

With `O=C(NC1CC1)C1CCN(S(=O)(=O)c2cc([N+](=O)[O-])ccc2Cl)CC1`, the inhibition was -3.67%.

With `CC(=O)c1cccc(OCc2cc(C(=O)N(C)CCc3cnn(C)c3)no2)c1`, the inhibition was 1.92%.

For `CCN(Cc1cnn(C)c1)C(=O)c1cc(COc2cc(C)c(Cl)c(C)c2)on1`, the inhibition was 10%.

`COc1ccc(Cl)cc1Nc1cc(C)nc2nc(C)nn12`: the inhibition is 2.13%.

In the case of `OC(CN1CC=C(/C=C/c2ccc(Br)cc2)CC1)c1ccccc1` (configuration not stated), the inhibition was 10.3%.

On to `COc1ccc(/C=C/C2=CCN(C)CC2)cc1`, for which the inhibition was -5.45%.

As for `Cc1cc(C(=O)NCC(=O)Nc2c(C)cccc2C)c2ccccc2n1`, the inhibition was -6.3%.

In the case of `O=C(NCCCN1CCOCC1)C1CCN(S(=O)(=O)c2ccccc2)CC1`, the inhibition is -0.05%.

Turning to `O=C(N/N=C/c1ccc(-c2ccc(S(=O)(=O)Nc3ncccn3)cc2)o1)c1cc2ccccc2cc1O`, the inhibition is -7.05%.

Take `CCCOc1ccc(C(=O)N/N=C/c2ccc(-c3ccc(S(=O)(=O)Nc4ncccn4)cc3)o2)cc1`: the inhibition was 7.99%.

Turning to `CCC1CCC(C(=O)NNC(=O)OC)CC1` (configuration not stated), the inhibition was -7.14%.

Take `COc1cccc(Nc2nnc(SCC(=O)Nc3sccc3C(N)=O)s2)c1`: the inhibition was 0.87%.

Turning to `Cc1ccc(-c2c[n+](CC(=O)Nc3c(C)cccc3C)c3n2CCC3)cc1`, the inhibition was 11.9%.

As to `COc1ccc(C(=O)C[n+]2cc(-c3ccc(OC)cc3)n3c2CCCC3)cc1`, the inhibition was 5.06%.

Turning to `Cc1ccc(C(=O)C[n+]2cc(-c3ccccc3)n3c2CCCCC3)cc1`, the inhibition was 2.54% and -2.93%.

In the case of `Cc1ccc(-c2c[n+](CC(=O)c3cccs3)c3n2CCC3)cc1`, the inhibition was -3.4%.

Take `Cn1c(NC(=O)C[n+]2cc(-c3ccc(Cl)cc3)n3c2CCC3)cc(=O)n(C)c1=O`: the inhibition was -2.19%.

Consider `Cc1ccc(NC(=O)C[n+]2cc(-c3ccccc3)n3c2CCC3)cc1`, for which the inhibition is 5.89%.

On to `Cc1c(C(=O)N2CCOCC2)cc(C(C)(C)C)n1-c1ccccc1`, for which the inhibition is -3.73%.

As to `O=C(OCCNc1nc(-c2ccccc2)nc2ccccc12)c1cccnc1`, the inhibition is 10.2%.

For `COc1ccccc1NC(=O)CN1CCN(C(=O)C2CCCO2)CC1` (configuration not stated), the inhibition is -18.2%.

For `NC(=O)CSc1nnc(-c2cc(-c3cccs3)nc3ccccc23)o1`, the inhibition is 5.91%.

With `Cc1sc(NC(=O)CN2CCCC2)nc1-c1ccc2c(c1)CCN2C(=O)c1cccc(F)c1`, the inhibition is 9.15%.

As to `CN(C)C(=N)c1n[nH]nc1SCc1ccc(Cl)c(Cl)c1`, the inhibition is -2.06%.

For `CCOc1ccc(N2C(=O)c3ccc(C(=O)OCc4c(C)noc4C)cc3C2=O)cc1`, the inhibition was -11.4%.

On to `CCCN(CC1CC1)C(=O)COC(=O)c1oc2ccc(OCC)cc2c1C`, for which the inhibition is 2.37%.

On to `COc1ccc(CNC(=O)c2cc(C3CC3)on2)cc1`, for which the inhibition is 8.82%.

Turning to `O=C(c1ccc(Br)o1)N1CCc2ccccc21`, the inhibition is -3.15%.

Consider `O=C(NC(=S)N1CCc2ccccc21)c1ccccc1Br`, for which the inhibition was 6.29%.

As to `CC(OC(=O)c1cccnc1Cl)C(=O)Nc1ccc2c(c1)OCO2` (configuration not stated), the inhibition was 0.24%.

Turning to `C=CCOc1cccc(C2C(C(=O)c3ccco3)=C(O)C(=O)N2CCN(CC)CC)c1` (configuration not stated), the inhibition was -1.23%.

For the molecule `CCCOC(=O)c1cc(-c2ccc(C=O)o2)ccc1Cl`, the inhibition is 9.94%.

Consider `CCOC(=O)c1ccc(-c2ccc(C=O)o2)cc1`, for which the inhibition is 12.7%.

For `CC(C)(C)NC(=O)COC(=O)c1ccc(S(=O)(=O)N2CCCC2)cc1`, the inhibition was 5.11%.

As to `Cc1nnc(N2C(=O)c3cccc4c([N+](=O)[O-])ccc(c34)C2=O)s1`, the inhibition was -2.32%.

Consider `CN(C)CCCN1C(=O)c2cccc3c([N+](=O)[O-])ccc(c23)C1=O`, for which the inhibition is 36.5%.

In the case of `Cc1ccc(S(=O)(=O)NCC(=O)OCC(=O)Nc2cccc(S(=O)(=O)NC3=NCCCCC3)c2)cc1`, the inhibition is 7.74%.

Turning to `COCCn1cnnc1SCC(=O)Nc1cccc(S(=O)(=O)N(C)c2ccccc2)c1`, the inhibition is -4.95%.

Turning to `COc1cc(OC)c(C(=O)Nc2cccnc2)cc1OC`, the inhibition was 3.08%.

Regarding `CN(C)c1ncc(S(=O)(=O)c2ccccc2)c(N)n1`, the inhibition was -5.65%.

`CN1CCN(c2ccc(F)cc2N)CC1`: the inhibition was -0.88%.

For the molecule `CN1CCN(C2=Cc3ccccc3Sc3cc(F)ccc32)CC1`, the inhibition is -12.7%.
